# In PubChem BioAssay AID1276 (Columbia University Molecular Screening Center, 2008):
# About 2,000 (1.1%) of roughly 190,000 compounds were called active. This is one part of a sample in which actives are shown more often than they occur. A number with no mark means an inactive call.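 The calls were made as follows: active = activation above a set limit, based on mean plus 3 SD of controls (cut at about 140% in these data); inconclusive = one replicate above the limit, the other below; inactive = the rest.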
# Assay: activators of APP 5'UTR luciferase reporter, primary screen, SH-SY5Y cells (AID 1276)
# Conditions: SH-SY5Y APP 5'UTR luciferase reporter, luminescence; at 2 µM; hits give high values; zero percent = DMSO vehicle wells
row,Compound,activation
1,Cc1cccc(/C(N)=N/OC(=O)c2ccccc2Cl)c1,206% (active)
2,COC(=O)c1cc2n(n1)CCCNC2=O,-7.46%
3,CSCC[C@H](NC(=O)NC1CCCC1)C(=O)O,-20.9%
4,COc1ccc(/C=C/C(=O)Nc2ccc3c(c2)OCCO3)cc1OC,-0.48%
5,CCOc1ccc2nc(Nc3nc4ccc(NC(C)=O)cc4s3)sc2c1,-5.77%
6,C/C(=N/NC(=O)CCc1ccccc1)c1ccco1,10.2%
7,CCOC(=O)c1ccccc1NC(=O)CSc1nc2ccccc2c(=O)[nH]1,-2.72%
8,Cc1ccc(Nc2nc(-c3ccc(O)cc3O)cs2)nc1,151% (active)
9,CN1CCN(CCC(=O)N/N=C/C=C2\N(C)c3ccccc3C2(C)C)CC1,8.29%
10,CC(C)(C)CN1CCNC(=O)C1CC(=O)NC1Cc2ccccc2C1 (centres undefined),-10.9%
11,COc1ccc(-n2ncc3c(N4CCc5ccccc54)ncnc32)cc1,204% (active)
12,O=C(Nc1ccn(Cc2ccccc2)n1)c1n[nH]c([N+](=O)[O-])c1Cl,129%
13,O=C(Nc1cccc(-c2nc3ncccc3o2)c1)c1ccco1,-10.6%
14,CCN(CC)CCNC(=O)c1sc2ncn(CC(=O)Nc3ccc(C)c(Cl)c3)c(=O)c2c1C,11.4%
15,O=C(NCc1nnc(SCC(=O)N2CCCc3ccccc32)o1)c1ccccc1F,-9.96%
16,O=C(CN1CCN(c2ccc(O)cc2)CC1)Nc1cc(S(=O)(=O)N2CCOCC2)ccc1Cl,2.42%
17,CCN(CC(=O)Nc1ccc(Cl)c(S(=O)(=O)N(C)C)c1)Cc1nc2ccccc2c(=O)[nH]1,-2.77%
18,COc1ccc(C2CC(c3ccccc3)=NN2C(=O)COC(=O)COc2ccccc2)cc1 (centres undefined),0.61%
19,CC(NC(=O)Nc1ccc2c(c1)OCO2)c1ccncc1 (centres undefined),12.1%
20,COCc1nnc(NC(=O)c2ccc3c(c2)OCO3)s1,61.2%
21,O=C(/C=C/c1ccccc1)c1ccoc1,0.93%
22,Cc1ccc(-c2cn3cc([N+](=O)[O-])ccc3n2)cc1,120%

row,Compound,activation
1,C/C(=N/NC(=S)Nc1ccccc1)c1ccc2c(c1)OCO2,11.9%
2,CCN(CC)C(=O)CSc1ncnc2c1cnn2-c1ccccc1,15.2%
3,COc1nc(N(C)C)nc(N2CC(=O)N(CCNS(=O)(=O)c3ccc(C)cc3)C2=N)n1,-1.55%
4,O=C(CSc1ccccc1)Nc1ccc(C(=O)Nc2cccc(O)c2)cc1,37.6%
5,CCc1nc2ccccc2c(C(=O)OC2CCCCC2=O)c1C (centres undefined),2.83%
6,c1ccc(-c2[nH]ncc2-c2nc3ccccc3[nH]2)cc1,-1.2%
7,C/C(=N\Nc1ncc(Cl)cc1Cl)c1cccs1,154% (active)
8,O=C(NCCc1ccccn1)c1cc(-c2ccc(Cl)cc2)nc2ccccc12,-9.75%
9,Cc1ccc(C(=O)NNC(=O)c2cccs2)cc1,38.8%
10,COc1ccc(-c2noc(-c3ccc(C)cc3)n2)cc1,38.2%
11,CC(C)(C)NS(=O)(=O)c1ccc(NC(=O)NC2CCCCC2)cc1,-13.3%
12,O=c1[nH]c2ccccc2s1,-19.6%
13,CC(=O)NC(CC(=O)O)c1ccc(F)cc1 (centres undefined),5.81%
14,O=C(c1cnn(-c2ccc(Cl)cc2)c1)c1ccccc1O,177% (active)
15,C/C(=C\C(=O)c1ccccc1)Nc1cccc(O)c1,33.4%
16,O=c1cc(N2CCCCC2)c(-c2ccccc2)nn1Cc1cccc(F)c1,-6.8%
17,COc1ccc(Sc2nc(-c3ccccc3)ncc2OC)cc1,-14%
18,CCn1ccnc1CN(C)Cc1nc(-c2ccc3c(c2)OCO3)no1,14.5%
19,CCOC(=O)CCCN1CC(O)=C(c2nc3ccccc3s2)C1=N,-7.28%
20,COc1ccc(-c2csc(Cc3nc(O)cs3)n2)cc1,157% (active)
21,O=C(C1CCCO1)N(c1ccc(F)cc1)C1C=CS(=O)(=O)C1 (centres undefined),5.93%
22,Cc1ccc(CN(Cc2cccnc2)C(=S)Nc2cc(Cl)ccc2C)cc1,2.52%

row,Compound,activation
1,Cc1ccc(NS(=O)(=O)c2cccs2)cc1S(=O)(=O)N1CCCCCC1,13.7%
2,O=C(Cc1ccccc1)NNC(=O)C1CCN(c2ncccn2)CC1,18.4%
3,CCCNS(=O)(=O)c1ccc(CCC(=O)N2CCCC2)cc1,4.45%
4,COc1ccc2nc(Nc3nc4ccc(NC(C)=O)cc4s3)sc2c1,20.2%
5,CCCOc1ccc(C(=O)NCCc2ccccc2)cc1,156% (active)
6,COc1ccc(-c2csc(-c3cccs3)n2)cc1OC,172% (active)
7,O=[N+]([O-])c1ccc2[nH]c3c(c2c1)CCCC3O (centres undefined),-8.34%
8,Cc1csc(SCC(=O)Nc2sccc2C#N)n1,192% (active)
9,COc1cccc(-c2nc3cc(C)ccc3o2)c1,172% (active)
10,CCCC1NC(=S)NC(C)=C1C(C)=O (centres undefined),-10.8%
11,COc1ccc(-c2nc3cc([N+](=O)[O-])ccc3o2)cc1OC,20.2%
12,CC(CC(=O)O)CC(=O)NNC(=O)c1cccc(Br)c1 (centres undefined),7.74%
13,Cc1cc(O)c(NC(=O)c2ccc(C)c([N+](=O)[O-])c2)cc1C,142% (active)
14,COc1cccc(/C=C/C(=O)Nc2ccc3c(c2)OCCO3)c1,168% (active)
15,COc1ccc(OC)c(/C=C/C(=O)OCC(=O)Nc2ccc3c(c2)OCCO3)c1,-19.2%
16,COC(=O)CSc1nc(C)c2ccc(OC)cc2n1,0.88%
17,CCc1nnc(NC(=O)CSc2nc(SC)ns2)s1,542% (active)
18,Cc1ccc(-n2c(C)cc(C(=O)CN3C(=O)C(=O)N(C4CCCC4)C3=O)c2C)cc1,-9.76%
19,COc1ccccc1NC(=O)c1ccc(C)s1,141% (active)
20,CCCCOc1ccc(C(=O)NCc2ccco2)cc1,4.26%
